Measurements from PubChem BioAssay AID1159580 (chemical genetic matrix, 2015).
Where “and” joins values, the source holds several entries; their conditions need not be identical. Identical values can stand only once. The whole screen tested about 5,500 compounds, of which about 2,000 (36%) were called active. Inconclusive results (about 18%) are left out. Rule as the data show it: active = normalized growth mostly below about 0.91 (no sharp cut-off); inconclusive = no clear call, values can overlap the other calls; inactive = mostly above about 0.92. Some of the results follow.

Test: chemical genetic growth profiling, strain panel (AID 1159580);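 also: tested at 20 µM; growth read once vehicle control cultures reached saturation at 30 °C; 1 = growth at the plate median or of vehicle wells; lower values mean less growth of the strain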
Settings: growth OD

Measured: normalized growth

CCCC(C(=O)OCCN(CC)CC)(c1ccccc1)c1ccccc1
inactive: S. cerevisiae deletion strains, locus YJR075W, strain HOC1, hits give low values 1 and 0.971 | S. cerevisiae deletion strains, locus YKL009W, strain mrt4, hits give low values 0.982 | S. cerevisiae deletion strains, locus YKL068W, hits give low values 0.995 | S. cerevisiae deletion strains, locus YKL085W, strain MDH1 (second series), hits give low values 0.99 | S. cerevisiae deletion strains, locus YKL085W, strain MDH1, hits give low values 0.99 | S. cerevisiae deletion strains, locus YKL160W, strain elf1, hits give low values 0.982 | S. cerevisiae deletion strains, locus YKL190W, strain CNB1, hits give low values 0.995 | S. cerevisiae deletion strains, locus YKR001C, strain vps1, hits give low values 0.999 | S. cerevisiae deletion strains, locus YKR026C, strain gcn3, hits give low values 1 | S. cerevisiae deletion strains, locus YKR091W, strain srl3, hits give low values 1 | S. cerevisiae deletion strains, locus YLL001W, strain dnm1, hits give low values 0.998 | S. cerevisiae deletion strains, locus YLL026W, hits give low values 1.01 | S. cerevisiae deletion strains, locus YLL041C, strain sdh2, hits give low values 1 | S. cerevisiae deletion strains, locus YLR027C, strain aat2, hits give low values 1 | S. cerevisiae deletion strains, locus YLR039C, strain RIC1, hits give low values 1.16 | S. cerevisiae deletion strains, locus YLR058C, strain SHM2, hits give low values 1.01 | S. cerevisiae deletion strains, locus YLR102C, strain apc9, hits give low values 0.994 | S. cerevisiae deletion strains, locus YLR113W, strain HOG1, hits give low values 0.966 | S. cerevisiae deletion strains, locus YLR221C, strain rsa3, hits give low values 0.991 | S. cerevisiae deletion strains, locus YLR258W, strain gsy2, hits give low values 0.989 | S. cerevisiae deletion strains, locus YLR262C, strain YPT6 (second series), hits give low values 1.12 | S. cerevisiae deletion strains, locus YLR262C, strain YPT6, hits give low values 1.25 | S. cerevisiae deletion strains, locus YLR268W, strain sec22, hits give low values 0.977 | S. cerevisiae deletion strains, locus YLR320W, strain mms22, hits give low values 0.968 | S. cerevisiae deletion strains, locus YLR330W, strain CHS5, hits give low values 1.01 | S. cerevisiae deletion strains, locus YLR342W, strain FKS1 (second series), hits give low values 0.941 | S. cerevisiae deletion strains, locus YLR342W, strain FKS1, hits give low values 0.999 | S. cerevisiae deletion strains, locus YLR357W, strain rsc2, hits give low values 0.935 | S. cerevisiae deletion strains, locus YLR370C, strain arc18, hits give low values 1 | S. cerevisiae deletion strains, locus YLR371W, strain rom2, hits give low values 0.985 | S. cerevisiae deletion strains, locus YLR384C, strain iki3, hits give low values 1.01 | S. cerevisiae deletion strains, locus YLR418C, strain cdc73, hits give low values 0.883 | S. cerevisiae deletion strains, locus YML016C, strain PPZ1, hits give low values 1.01 | S. cerevisiae deletion strains, locus YML032C, strain rad52, hits give low values 0.989 | S. cerevisiae deletion strains, locus YML120C, strain ndi1, hits give low values 0.989 | S. cerevisiae deletion strains, locus YML124C, strain tub3, hits give low values 0.995 | S. cerevisiae deletion strains, locus YMR058W, strain fet3, hits give low values 1 | S. cerevisiae deletion strains, locus YMR078C, strain ctf18, hits give low values 0.99 | S. cerevisiae deletion strains, locus YMR125W, strain sto1, hits give low values 1.01 | S. cerevisiae deletion strains, locus YMR129W, hits give low values 0.983 | S. cerevisiae deletion strains, locus YMR205C, strain PFK2, hits give low values 0.972 | S. cerevisiae deletion strains, locus YMR223W, strain ubp8, hits give low values 0.967 | S. cerevisiae deletion strains, locus YMR231W, strain pep5, hits give low values 1.01 | S. cerevisiae deletion strains, locus YMR263W, strain SAP30, hits give low values 1 | S. cerevisiae deletion strains, locus YMR307W, strain GAS1, hits give low values 1.03 | S. cerevisiae deletion strains, locus YNL067W, strain RPL9B, hits give low values 0.996 | S. cerevisiae deletion strains, locus YNL071W, strain lat1, hits give low values 0.957 | S. cerevisiae deletion strains, locus YNL128W, strain TEP1, hits give low values 0.992 | S. cerevisiae deletion strains, locus YNL153C, strain GIM3, hits give low values 1.02 and 1.01 | S. cerevisiae deletion strains, locus YNL183C, strain NPR1, hits give low values 0.946 | S. cerevisiae deletion strains, locus YNL197C, strain WHI3, hits give low values 1.01 | S. cerevisiae deletion strains, locus YNL209W, strain ssb2, hits give low values 1.02 | S. cerevisiae deletion strains, locus YNL224C, strain SQS1, hits give low values 1.02 | S. cerevisiae deletion strains, locus YNL233W, strain BNI4, hits give low values 1.01 | S. cerevisiae deletion strains, locus YNL248C, strain rpa49, hits give low values 0.989 | S. cerevisiae deletion strains, locus YNL250W, strain rad50, hits give low values 0.981 | S. cerevisiae deletion strains, locus YNL271C, strain bni1, hits give low values 0.994 | S. cerevisiae deletion strains, locus YNL298W, strain CLA4, hits give low values 0.989 | S. cerevisiae deletion strains, locus YNL307C, strain MCK1, hits give low values 0.983 | S. cerevisiae deletion strains, locus YNL322C, strain KRE1 (second series), hits give low values 1.01 | S. cerevisiae deletion strains, locus YNL322C, strain KRE1, hits give low values 0.985 | S. cerevisiae deletion strains, locus YNR049C, strain mso1, hits give low values 1.01 | S. cerevisiae deletion strains, locus YNR052C, strain pop2, hits give low values 0.986 | S. cerevisiae deletion strains, locus YOL006C, strain TOP1, hits give low values 1.05 | S. cerevisiae deletion strains, locus YOL012C, strain htz1 0.951 | S. cerevisiae deletion strains, locus YOL147C, strain pex11, hits give low values 0.995 | S. cerevisiae deletion strains, locus YOR001W, strain rrp6, hits give low values 0.977 | S. cerevisiae deletion strains, locus YOR061W, strain CKA2, hits give low values 1.01 | S. cerevisiae deletion strains, locus YOR069W, strain VPS5, hits give low values 1 | S. cerevisiae deletion strains, locus YOR070C, strain gyp1, hits give low values 1 | S. cerevisiae deletion strains, locus YOR080W, strain dia2, hits give low values 0.993 | S. cerevisiae deletion strains, locus YOR083W, strain WHI5 (second series), hits give low values 0.993 | S. cerevisiae deletion strains, locus YOR083W, strain WHI5, hits give low values 0.983 | S. cerevisiae deletion strains, locus YOR106W, strain vam3, hits give low values 0.979 | S. cerevisiae deletion strains, locus YOR136W, strain idh2, hits give low values 0.993 | S. cerevisiae deletion strains, locus YOR144C, strain elg1, hits give low values 0.989 | S. cerevisiae deletion strains, locus YOR184W, strain ser1, hits give low values 0.99 | S. cerevisiae deletion strains, locus YOR231W, strain MKK1, hits give low values 0.98 | S. cerevisiae deletion strains, locus YOR265W, strain rbl2, hits give low values 1.01 | S. cerevisiae deletion strains, locus YOR270C, strain vph1, hits give low values 0.942 | S. cerevisiae deletion strains, locus YOR290C, strain snf2, hits give low values 0.998 | S. cerevisiae deletion strains, locus YOR316C, strain cot1, hits give low values 1 | S. cerevisiae deletion strains, locus YPL051W, strain arl3, hits give low values 0.972 | S. cerevisiae deletion strains, locus YPL055C, strain LGE1, hits give low values 1.01 | S. cerevisiae deletion strains, locus YPL078C, strain atp4, hits give low values 0.998 | S. cerevisiae deletion strains, locus YPL106C, strain sse1, hits give low values 1.02 | S. cerevisiae deletion strains, locus YPL240C, strain hsp82, hits give low values 0.998 | S. cerevisiae deletion strains, locus YPL241C, strain CIN2, hits give low values 1 | S. cerevisiae deletion strains, locus YPL256C, strain CLN2, hits give low values 0.994 | S. cerevisiae deletion strains, locus YPR119W, strain clb2, hits give low values 0.996 | S. cerevisiae deletion strains, locus YPR141C, strain kar3, hits give low values 0.996 | S. cerevisiae deletion strains, locus YPR163C, strain tif3, hits give low values 0.995 | S. cerevisiae deletion strains, locus YPR167C, strain met16, hits give low values 0.993 | S. cerevisiae deletion strains, strain wtn01, hits give low values 0.974 | S. cerevisiae strains, strain wild type, hits give low values 1.01
